Results taken from PubChem BioAssay (NCATS).
Records with an inconclusive call do not appear. Activity calls are given as the source filed them. Unless noted, calls come from the whole dose curve; as a rule, active = well fitted curve in either direction with a large enough effect (not every such curve was filed as active); inconclusive = small, poorly fitted or top-dose-only effect, or another doubt; inactive = flat fitted curve, though single readings scatter.

How the values were obtained:
[1] = target: Lysosomal acid glucosylceramidase (Homo sapiens) (UniProt P04062); experiment: Glucocerebrosidase-p2 (AID 348; in the data active = potency below about 10 µM; note: potency is the fitted concentration of half-maximal effect); conditions: purified GBA, blue fluorogenic substrate, 40 min
Chain of Lysosomal acid glucosylceramidase (Homo sapiens) (P04062 whole entry, looked up): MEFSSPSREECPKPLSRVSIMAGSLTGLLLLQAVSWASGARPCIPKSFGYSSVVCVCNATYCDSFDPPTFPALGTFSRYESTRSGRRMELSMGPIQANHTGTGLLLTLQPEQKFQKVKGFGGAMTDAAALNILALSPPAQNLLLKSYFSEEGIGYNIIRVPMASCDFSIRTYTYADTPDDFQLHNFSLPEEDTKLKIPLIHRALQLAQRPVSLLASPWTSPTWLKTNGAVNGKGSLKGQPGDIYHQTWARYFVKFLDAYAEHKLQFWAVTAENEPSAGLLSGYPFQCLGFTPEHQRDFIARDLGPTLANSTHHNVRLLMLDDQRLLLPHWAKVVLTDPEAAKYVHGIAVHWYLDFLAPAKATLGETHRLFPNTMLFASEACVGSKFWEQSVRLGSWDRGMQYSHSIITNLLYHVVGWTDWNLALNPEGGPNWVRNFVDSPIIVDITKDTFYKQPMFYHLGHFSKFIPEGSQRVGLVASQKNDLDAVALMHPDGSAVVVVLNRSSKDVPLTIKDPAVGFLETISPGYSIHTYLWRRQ
Procedure, shortened: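 Compounds titrated from 0.6 nM upwards against 0.2 nM enzyme in pH 5.9 citric acid/KH2PO4, taurocholate, tween-20; blue fluorogenic substrate 80 uM, 40 min room temperature, stopped and read Ex 365/Em 440 for AC50.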

[2] = AP1 Signaling Pathway (AID 357); conditions: ME-180 AP-1-bla reporter, EGF-induced, beta-lactamase ratio, 5 h; at 7.69 µM (top of the series) unless noted;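 note: ME-180 reporter cells stimulated with EGF at its EC50 level; % is set by controls: 0 for no effect and ±100 for the full control effect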
Procedure, shortened: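 A ratiometric CCF4 readout (405 nm excitation; 460 and 530 nm emission) quantified AP-1-driven beta-lactamase in ME-180 cells after 5 h with compound and EC50 EGF; AC50 values were derived for activators and inhibitors.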

[3] = target: Cytochrome P450 1A2 (Homo sapiens) (UniProt P05177); experiment: p450-cyp1a2 (AID 410; calls by dose curve; note: potency is the fitted concentration of half-maximal effect;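 for activity change, negative = inhibition: -100% = full effect of reference inhibitor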); conditions: recombinant CYP1A2, luciferin-ME demethylation, luminescence; series mostly up to 11.4 µM
Chain of Cytochrome P450 1A2 (Homo sapiens) (P05177 whole entry, looked up): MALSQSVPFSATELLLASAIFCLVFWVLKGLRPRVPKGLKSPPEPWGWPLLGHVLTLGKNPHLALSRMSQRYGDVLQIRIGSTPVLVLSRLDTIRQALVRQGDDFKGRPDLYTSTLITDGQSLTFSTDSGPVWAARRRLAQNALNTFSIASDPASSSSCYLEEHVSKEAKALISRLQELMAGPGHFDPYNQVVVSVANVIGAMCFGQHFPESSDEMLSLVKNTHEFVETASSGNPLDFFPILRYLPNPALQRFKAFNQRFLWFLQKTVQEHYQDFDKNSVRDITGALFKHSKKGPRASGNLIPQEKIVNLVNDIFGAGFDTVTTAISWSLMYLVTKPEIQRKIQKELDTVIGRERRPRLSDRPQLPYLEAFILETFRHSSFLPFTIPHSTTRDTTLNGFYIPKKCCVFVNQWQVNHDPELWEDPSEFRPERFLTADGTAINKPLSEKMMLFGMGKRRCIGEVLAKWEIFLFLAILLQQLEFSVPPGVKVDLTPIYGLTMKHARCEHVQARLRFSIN
Procedure, shortened: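 Human CYP1A2 (20nM) demethylated Luciferin-ME at its Km (100uM) in 100mM KPO4. After 10 min compound preincubation, NADPH regeneration ran the reaction 60 min at room temperature. Luciferin was read by luminescence, normalized to 57 uM furafylline.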

[4] = NFAT Signaling Pathway (AID 444); conditions: Jurkat NFAT-bla M1, carbachol, beta-lactamase ratio, 5 h; at 7.69 µM (top of the series) unless noted;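 note: carbachol stimulus at about its EC50 of 1 µM final; % is set by controls: 0 for no effect and ±100 for the full control effect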
Procedure, shortened: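 Read-out: CCF4 FRET ratio (460 nm/530 nm) after 1 h RT dye loading, used for %activity and AC50 from titration series. Cells: Jurkat NFAT-β-lactamase/M1 line, treated with compound plus 1 uM carbachol for 5 h, 37 °C.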

[5] = Stat Signaling Pathway (AID 446); conditions: ME-180 SIE beta-lactamase reporter, IL-6 stimulated, 5 h; at 7.69 µM (top of the series) unless noted;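 note: ME-180 cervical cancer cells given 40 pM IL-6 alongside compound; SIE-controlled beta-lactamase reporter measured as 460/530 nm FRET emission ratio; % is set by controls: 0 for no effect and ±100 for the full control effect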
Procedure, shortened: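 Screening format detects activators and inhibitors alike: ME-180 SIE-bla cells stimulated at 40 pM IL-6 for 5 hrs with compound, then dual-emission beta-lactamase read at 405 nm excitation.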

[6] = target: Glucocorticoid receptor (Homo sapiens) (UniProt P04150); experiment: GR-GFP Redistribution (AID 450;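 active = compounds whose dose series gives a full or clear partial fitted curve of increased nuclear translocation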; note: potency is the fitted concentration of half-maximal effect); conditions: U2OS GR-GFP nuclear translocation, laser cytometry, 2 h
Chain of Glucocorticoid receptor (Homo sapiens) (P04150 whole entry, looked up, the tested form may be a part): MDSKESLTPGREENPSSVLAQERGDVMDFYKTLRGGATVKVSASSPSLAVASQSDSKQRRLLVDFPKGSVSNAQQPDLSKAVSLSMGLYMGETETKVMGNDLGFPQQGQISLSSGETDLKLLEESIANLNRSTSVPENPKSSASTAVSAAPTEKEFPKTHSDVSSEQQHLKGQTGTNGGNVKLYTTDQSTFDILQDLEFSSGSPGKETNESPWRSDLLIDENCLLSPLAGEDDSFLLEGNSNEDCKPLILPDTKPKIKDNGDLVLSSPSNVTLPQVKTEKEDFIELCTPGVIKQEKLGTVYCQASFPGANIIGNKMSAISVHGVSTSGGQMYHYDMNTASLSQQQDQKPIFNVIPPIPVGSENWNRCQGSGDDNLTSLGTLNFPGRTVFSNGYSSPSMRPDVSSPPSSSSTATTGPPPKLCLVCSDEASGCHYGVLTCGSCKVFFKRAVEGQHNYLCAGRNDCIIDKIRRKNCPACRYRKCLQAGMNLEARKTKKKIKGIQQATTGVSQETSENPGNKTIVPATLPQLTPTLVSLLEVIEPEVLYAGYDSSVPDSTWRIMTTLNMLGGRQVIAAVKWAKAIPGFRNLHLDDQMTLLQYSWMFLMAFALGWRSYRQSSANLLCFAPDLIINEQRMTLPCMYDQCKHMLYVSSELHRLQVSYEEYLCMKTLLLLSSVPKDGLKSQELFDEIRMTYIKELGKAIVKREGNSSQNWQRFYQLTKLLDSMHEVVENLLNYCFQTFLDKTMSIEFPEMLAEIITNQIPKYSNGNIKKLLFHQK

[7] = target: Glucocorticoid receptor (Homo sapiens) (UniProt P04150); experiment: GR-EFC Redistribution (AID 451; calls by dose curve; note: potency is the fitted concentration of half-maximal effect); conditions: CHO-K1 GR-EFC translocation, beta-gal luminescence, 2 h
Procedure, shortened: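 Translocation of GR-ED fusion to nuclear EA restores b-gal, read by luminescence after 1 h room-temperature detection. Engineered CHO-K1 biosensor cells, 1,000/well, exposed 2 h at 37 C to titrations up to 46 uM final.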

[8] = target: Mitogen-activated protein kinase 10 (Mus musculus) (UniProt Q61831); experiment: JNK3 AlphaScreen Assay (AID 530); conditions: JNK3 lysate, c-Jun phosphorylation; series mostly up to 11.4 µM;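 note: kinase came from lysate of stimulated human HepG2 cells; signal reports phosphorylation of biotinylated GST-cJun 1-79 at Ser73 with 10 µM ATP; % is set by controls: 0 for no effect and ±100 for the full control effect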
Procedure, shortened: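 Room-temperature AlphaScreen kinase assay; pre-activated HepG2 lysate as JNK3 source, biotin-GST-cJun(1-79) substrate, 10 uM ATP, compound 15 min preincubation.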

[9] = target: 3',5'-cyclic-AMP phosphodiesterase 4B (Homo sapiens) (UniProt Q07343); experiment: qHTS Assay for Inhibitors of PDE-IV (AID 607; active = well fitted activation curve with a large enough effect in the main read-out, with a control signal flat, not every such curve was filed as active; note: % of control where 0% means no effect); conditions: HEK293 ACTOne CNG channel cells, membrane potential fluorescence; series mostly up to 22.9 µM
Chain of 3',5'-cyclic-AMP phosphodiesterase 4B (Homo sapiens) (Q07343 whole entry, looked up): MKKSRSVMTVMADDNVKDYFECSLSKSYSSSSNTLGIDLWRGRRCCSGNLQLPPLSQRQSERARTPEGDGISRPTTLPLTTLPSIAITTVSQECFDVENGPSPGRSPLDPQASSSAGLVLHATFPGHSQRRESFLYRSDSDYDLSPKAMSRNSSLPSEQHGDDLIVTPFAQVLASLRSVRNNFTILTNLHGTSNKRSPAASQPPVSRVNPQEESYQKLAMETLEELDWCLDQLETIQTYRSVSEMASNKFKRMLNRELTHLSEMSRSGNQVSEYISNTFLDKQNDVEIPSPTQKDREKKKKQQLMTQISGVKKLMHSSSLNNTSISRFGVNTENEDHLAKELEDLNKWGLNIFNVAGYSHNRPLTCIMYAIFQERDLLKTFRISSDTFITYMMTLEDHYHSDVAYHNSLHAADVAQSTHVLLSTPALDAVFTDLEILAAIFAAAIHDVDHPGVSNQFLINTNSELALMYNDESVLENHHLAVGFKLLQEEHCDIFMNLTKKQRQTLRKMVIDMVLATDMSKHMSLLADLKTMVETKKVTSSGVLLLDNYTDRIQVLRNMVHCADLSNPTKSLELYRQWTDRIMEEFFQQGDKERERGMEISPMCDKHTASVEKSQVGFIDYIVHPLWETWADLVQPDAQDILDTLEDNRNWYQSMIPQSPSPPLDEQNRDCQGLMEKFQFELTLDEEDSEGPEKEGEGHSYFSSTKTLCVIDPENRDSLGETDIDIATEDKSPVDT
Procedure, shortened: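 The readout is membrane depolarisation from a cAMP-sensing CNG channel, detected with a potential dye at ex 535/em 590. Cells were HEK293-derived (endogenous PDE-IV) at 1000 cells/well, titrated up to 22.9 uM final.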

[10] = target: Cytochrome P450 3A4 (Homo sapiens) (UniProt P08684); experiment: qHTS Assay for Activators of Cytochrome P450 3A4 (AID 885; active = well fitted activation curve with a large enough effect; note: nearly all actives have a fitted effect of over 65% in size); conditions: recombinant CYP3A4, Luciferin-PPXE luminescence, 60 min; series mostly up to 11.4 µM
Chain of Cytochrome P450 3A4 (Homo sapiens) (P08684 whole entry, looked up): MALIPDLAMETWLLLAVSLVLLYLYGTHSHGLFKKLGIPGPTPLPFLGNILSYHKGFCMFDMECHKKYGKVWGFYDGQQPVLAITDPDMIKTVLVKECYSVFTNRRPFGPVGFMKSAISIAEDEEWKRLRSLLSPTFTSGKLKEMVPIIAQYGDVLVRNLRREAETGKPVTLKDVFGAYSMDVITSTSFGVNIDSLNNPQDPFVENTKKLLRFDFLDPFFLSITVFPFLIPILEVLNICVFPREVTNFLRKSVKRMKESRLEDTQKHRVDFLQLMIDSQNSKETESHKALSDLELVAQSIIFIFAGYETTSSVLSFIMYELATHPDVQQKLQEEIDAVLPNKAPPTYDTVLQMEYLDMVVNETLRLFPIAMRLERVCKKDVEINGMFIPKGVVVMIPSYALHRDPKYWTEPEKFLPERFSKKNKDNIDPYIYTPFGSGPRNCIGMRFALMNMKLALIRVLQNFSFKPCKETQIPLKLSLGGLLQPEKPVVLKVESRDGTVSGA
Procedure, shortened: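 Steps: enzyme/substrate mix dispensed; compound added, 10 min RT; NADPH regeneration solution added, 60 min RT; luciferin detection buffer stops reaction; 20 min later luminescence measured.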

C[C@@]12CCC(=O)C=C1CC[C@H]1[C@@H]2[C@@H](O)C[C@]2(C)[C@@H]1CC[C@@]2(O)C(=O)COC(=O)C1CCCC1
active: Potency [6] 0.0333 µM | Potency [7] 0.61 µM
inactive: Potency [1] > 11.4 µM | activity change, negative = inhibition [2] -7.32% | Potency [3] | activity change, negative = inhibition [4] 4.12% | activity, negative = inhibition [5] -0.238% | Potency [8] | Potency [9] | Potency [10]

[O-][n+]1c(CN2CCCCC2)nc2cccc3c2c1-c1ccccc1-3
active: Potency [3] 1.58 µM
inactive: Potency [1] > 11.4 µM | activity change, negative = inhibition [2] -8.04% | activity change, negative = inhibition [4] 26.2% | activity, negative = inhibition [5] 6.89% | Potency [6] > 46 µM | Potency [7] > 9.22 µM | Potency [8] | Potency [9] | Potency [10]

OCCNc1ncnc2nc[nH]c12
inactive: Potency [1] > 11.4 µM | activity change, negative = inhibition [2] 7.92% | Potency [3] | activity change, negative = inhibition [4] 9% | activity, negative = inhibition [5] 2.92% | Potency [6] > 46 µM | Potency [7] > 9.22 µM | Potency [8] | Potency [9] | Potency [10]

N#C/C(=C\NC(=S)c1ccncc1)c1nc2ccccc2s1
active: Potency [3] 3.16 µM
inactive: Potency [1] > 11.4 µM | activity change, negative = inhibition [2] -3.92% | activity change, negative = inhibition [4] 8.12% | activity, negative = inhibition [5] 11.3% | Potency [6] > 46 µM | Potency [7] > 9.22 µM | Potency [8] | Potency [9] | Potency [10]

CC1(CC(=O)O)O[C@H]2CCCCC[C@H]2O1 (stereo not given in full) (tested in a mixture with another compound)
inactive: Potency [1] > 11.4 µM | activity change, negative = inhibition [2] 8.96% | Potency [3] | activity change, negative = inhibition [4] -4.93% | activity, negative = inhibition [5] 5.55% | Potency [6] > 46 µM | Potency [7] > 9.22 µM | Potency [8] | Potency [9] | Potency [10]

O=[N+]([O-])c1cc(Cl)cc2c1nc(NCCO)c1ccccc12
inactive: Potency [1] > 11.4 µM | activity change, negative = inhibition [2] -24% | activity change, negative = inhibition [4] 22.6% | activity, negative = inhibition [5] -3.56% | Potency [6] > 46 µM | Potency [7] > 9.22 µM | Potency [8] | Potency [9] | Potency [10]
active: Potency [3] 0.02 µM

Nc1ccc(S(=O)(=O)c2ccc(NC(=O)c3cccnc3)cc2)cc1
inactive: Potency [1] > 11.4 µM | activity change, negative = inhibition [2] -0.755% | activity change, negative = inhibition [3] -21.1% [at 2.29 µM] | activity change, negative = inhibition [4] 12.7% | activity, negative = inhibition [5] 8.7% | Potency [6] > 46 µM | Potency [7] > 9.22 µM | Potency [8] | Potency [9] | Potency [10]

COc1ncc2nc(-c3cc(F)cc(F)c3)c(=O)n(C[C@H]3CCCO3)c2n1
active: Potency [3] 3.16 µM
inactive: Potency [1] > 11.4 µM | activity change, negative = inhibition [2] -0.553% | activity change, negative = inhibition [4] -10.9% | activity, negative = inhibition [5] -4.03% | Potency [6] > 9.22 µM | Potency [7] > 46 µM | Potency [8] | Potency [9] | Potency [10]

O=C(NNS(=O)(=O)c1ccccc1)c1cccnc1
inactive: Potency [1] > 11.4 µM | activity change, negative = inhibition [2] 16.3% | activity change, negative = inhibition [3] 2.2% [at 2.29 µM] | activity change, negative = inhibition [4] 7.27% | activity, negative = inhibition [5] 2.24% | Potency [6] > 46 µM | Potency [7] > 9.22 µM | Potency [8] | Potency [9] | Potency [10]

O=C(O)c1nc2nc(Cl)c(Cl)nc2[nH]1
inactive: Potency [1] > 11.4 µM | activity change, negative = inhibition [2] 0.697% | Potency [3] | activity change, negative = inhibition [4] -0.0714% | activity, negative = inhibition [5] 2.39% | Potency [6] > 46 µM | Potency [7] > 9.22 µM | Potency [8] | Potency [9] | Potency [10]

C=C[C@]1(C)C[C@H](OC(=O)CO)[C@]2(C)C3C(=O)CC[C@]3(CC[C@H]2C)[C@H](C)[C@H]1O (stereo not given in full)
inactive: Potency [1] > 11.4 µM | activity change, negative = inhibition [2] -0.357% | activity change, negative = inhibition [3] -21% [at 2.29 µM] | activity change, negative = inhibition [4] -4.75% | activity, negative = inhibition [5] -4.08% | Potency [6] > 46 µM | Potency [7] > 9.22 µM | Potency [8] | Potency [9] | Potency [10]

CC[C@H]1CC[C@H]2[C@@H]3CC=C4C[C@H](OC(C)=O)[C@@H](N)C[C@@]4(C)[C@H]3CC[C@@]12C
inactive: Potency [1] > 11.4 µM | activity change, negative = inhibition [2] 8.35% | Potency [3] | activity change, negative = inhibition [4] 8.17% | activity, negative = inhibition [5] -1.58% | Potency [6] > 46 µM | Potency [7] > 9.22 µM | Potency [8] | Potency [9] | Potency [10]

NC1=C(O)C(=O)[C@H](c2c[nH]c3ccc(OCc4ccccc4)cc23)O1
inactive: Potency [1] > 11.4 µM | activity change, negative = inhibition [2] -18.8% | activity change, negative = inhibition [4] 7.15% | activity, negative = inhibition [5] -6.03% | Potency [6] > 46 µM | Potency [7] > 9.22 µM | Potency [8] | Potency [9] | Potency [10]
active: Potency [3] 3.98 µM
